# Assay results as given in ChEMBL document CHEMBL3988442, “University of Dundee, Small-Polar-MMV Screening Library” (2021).
# For some assays here: Measured potencies and affinities stand elsewhere.
# Legend:
# [1] = biological target: T1, Methionyl-tRNA synthetase, putative (Leishmania donovani (strain BPK282A1)) (UniProt E9BF75); test: Leishmania donovani Methionine tRNA synthetase (LdMetRS):v7. Dose response assay; assay type: functional; set-up: conc 80 nM, time 150 minutes
# T1 sequence (whole entry): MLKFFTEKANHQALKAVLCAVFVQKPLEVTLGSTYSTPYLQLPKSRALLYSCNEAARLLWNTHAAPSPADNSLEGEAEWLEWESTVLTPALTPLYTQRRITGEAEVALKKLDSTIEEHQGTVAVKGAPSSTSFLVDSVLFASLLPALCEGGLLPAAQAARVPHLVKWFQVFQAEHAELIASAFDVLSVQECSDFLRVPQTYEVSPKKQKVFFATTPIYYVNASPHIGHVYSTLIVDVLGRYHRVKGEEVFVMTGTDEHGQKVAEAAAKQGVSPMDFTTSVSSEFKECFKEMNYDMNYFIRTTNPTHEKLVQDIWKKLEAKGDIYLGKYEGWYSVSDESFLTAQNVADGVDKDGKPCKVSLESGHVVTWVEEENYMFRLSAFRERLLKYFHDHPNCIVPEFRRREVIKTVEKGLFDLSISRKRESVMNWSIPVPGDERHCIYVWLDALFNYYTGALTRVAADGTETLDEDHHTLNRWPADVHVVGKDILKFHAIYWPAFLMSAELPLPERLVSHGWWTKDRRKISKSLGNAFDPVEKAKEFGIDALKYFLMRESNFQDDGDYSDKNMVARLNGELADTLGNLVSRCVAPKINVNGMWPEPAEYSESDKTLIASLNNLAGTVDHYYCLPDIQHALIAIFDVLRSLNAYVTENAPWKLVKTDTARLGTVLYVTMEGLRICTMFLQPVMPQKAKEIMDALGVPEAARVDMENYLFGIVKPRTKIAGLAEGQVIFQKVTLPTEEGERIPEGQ
# [2] = biological target: Protein translocase subunit SecA (Escherichia coli (strain K12)) (UniProt P10408); test: Assay to Identify E. coli SecA ATPase Inhibitors; assay type: functional; set-up: scale not given: direction of the effect not stated beside the values; settings: 30 µM
# Sequence of Protein translocase subunit SecA (Escherichia coli (strain K12)) (P10408 whole entry): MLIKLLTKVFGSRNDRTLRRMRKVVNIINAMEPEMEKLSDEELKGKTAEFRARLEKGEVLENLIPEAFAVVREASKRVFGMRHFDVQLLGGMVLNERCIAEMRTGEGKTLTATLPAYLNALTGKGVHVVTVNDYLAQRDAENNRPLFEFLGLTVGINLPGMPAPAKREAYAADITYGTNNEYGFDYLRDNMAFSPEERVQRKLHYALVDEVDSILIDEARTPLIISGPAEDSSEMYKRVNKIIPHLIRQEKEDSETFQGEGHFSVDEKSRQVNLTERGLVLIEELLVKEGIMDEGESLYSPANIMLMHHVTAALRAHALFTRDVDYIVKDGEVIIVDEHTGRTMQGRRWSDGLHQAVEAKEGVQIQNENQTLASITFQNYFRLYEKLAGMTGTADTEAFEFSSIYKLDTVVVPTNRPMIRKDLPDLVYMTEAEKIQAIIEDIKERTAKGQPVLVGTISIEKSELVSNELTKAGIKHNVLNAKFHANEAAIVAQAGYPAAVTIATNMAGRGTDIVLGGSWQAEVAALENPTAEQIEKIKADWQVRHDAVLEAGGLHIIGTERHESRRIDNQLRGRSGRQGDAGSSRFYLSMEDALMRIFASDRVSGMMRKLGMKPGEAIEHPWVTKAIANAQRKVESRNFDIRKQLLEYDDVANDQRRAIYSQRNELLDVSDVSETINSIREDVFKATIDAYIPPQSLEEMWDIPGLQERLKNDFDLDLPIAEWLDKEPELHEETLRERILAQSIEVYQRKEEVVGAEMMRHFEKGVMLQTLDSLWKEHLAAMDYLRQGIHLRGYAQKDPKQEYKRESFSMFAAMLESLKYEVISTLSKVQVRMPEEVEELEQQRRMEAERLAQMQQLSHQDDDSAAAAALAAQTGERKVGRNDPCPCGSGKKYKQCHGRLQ
# [3] = biological target: T2, Ubiquitin-activating enzyme e1, putative (Leishmania donovani (strain BPK282A1)) (UniProt E9BSI1); test: Leishmania donovani Ubiquitin Activating Enzyme (LdE1); assay type: functional; set-up: scale not given: direction of the effect not stated beside the values; settings: 30 µM
# T2 sequence (whole entry): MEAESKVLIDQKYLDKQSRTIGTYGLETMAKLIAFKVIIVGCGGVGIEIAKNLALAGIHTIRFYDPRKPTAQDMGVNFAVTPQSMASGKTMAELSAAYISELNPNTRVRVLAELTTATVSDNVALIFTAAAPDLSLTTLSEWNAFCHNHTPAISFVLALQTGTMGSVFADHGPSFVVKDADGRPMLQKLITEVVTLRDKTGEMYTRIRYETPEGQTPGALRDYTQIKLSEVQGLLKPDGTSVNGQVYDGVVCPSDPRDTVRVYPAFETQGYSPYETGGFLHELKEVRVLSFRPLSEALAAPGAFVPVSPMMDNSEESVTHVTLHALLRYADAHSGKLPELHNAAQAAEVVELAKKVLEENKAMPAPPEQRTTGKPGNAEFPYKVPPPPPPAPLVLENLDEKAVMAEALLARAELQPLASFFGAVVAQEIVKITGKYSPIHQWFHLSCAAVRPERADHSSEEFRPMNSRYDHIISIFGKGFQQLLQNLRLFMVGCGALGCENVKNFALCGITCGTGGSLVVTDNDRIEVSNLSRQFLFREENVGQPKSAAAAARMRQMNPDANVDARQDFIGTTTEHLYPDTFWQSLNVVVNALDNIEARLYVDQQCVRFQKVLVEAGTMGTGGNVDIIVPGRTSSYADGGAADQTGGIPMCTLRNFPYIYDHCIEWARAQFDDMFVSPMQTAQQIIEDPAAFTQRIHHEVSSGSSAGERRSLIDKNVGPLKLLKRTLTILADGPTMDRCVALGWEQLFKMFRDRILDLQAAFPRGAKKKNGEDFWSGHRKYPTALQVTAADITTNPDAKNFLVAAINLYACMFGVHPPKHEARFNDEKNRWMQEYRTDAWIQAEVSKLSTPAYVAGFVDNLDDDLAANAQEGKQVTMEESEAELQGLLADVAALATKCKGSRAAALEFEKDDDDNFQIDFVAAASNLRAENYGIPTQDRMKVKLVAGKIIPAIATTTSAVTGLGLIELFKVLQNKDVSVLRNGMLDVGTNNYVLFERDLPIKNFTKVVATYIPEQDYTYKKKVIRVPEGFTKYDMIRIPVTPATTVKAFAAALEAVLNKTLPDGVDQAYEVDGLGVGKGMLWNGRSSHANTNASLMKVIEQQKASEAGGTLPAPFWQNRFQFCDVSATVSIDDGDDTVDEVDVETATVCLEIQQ
# [4] = biological target: Sialic acid-binding Ig-like lectin 9 (Homo sapiens) (UniProt Q9Y336); test: Hs-Siglec9 ALPHAscreen SOP 20170721; set-up: scale not given: direction of the effect not stated beside the values; settings: 10 µM
# Sequence of Sialic acid-binding Ig-like lectin 9 (Homo sapiens) (Q9Y336 whole entry): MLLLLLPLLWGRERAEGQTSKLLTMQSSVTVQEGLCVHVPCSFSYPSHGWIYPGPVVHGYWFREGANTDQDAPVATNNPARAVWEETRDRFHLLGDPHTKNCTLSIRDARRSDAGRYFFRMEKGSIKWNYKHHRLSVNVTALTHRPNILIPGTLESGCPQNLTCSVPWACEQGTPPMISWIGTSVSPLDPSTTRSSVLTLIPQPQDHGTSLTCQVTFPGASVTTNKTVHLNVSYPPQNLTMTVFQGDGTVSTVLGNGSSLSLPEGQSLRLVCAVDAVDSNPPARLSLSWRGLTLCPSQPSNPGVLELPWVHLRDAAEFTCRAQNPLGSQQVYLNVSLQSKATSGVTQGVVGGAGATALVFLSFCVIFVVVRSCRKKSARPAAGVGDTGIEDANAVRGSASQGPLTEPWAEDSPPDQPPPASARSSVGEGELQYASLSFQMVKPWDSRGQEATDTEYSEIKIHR
# [5] = system: Trypanosoma cruzi; test: Trypanosoma cruzi phosphomannomutase and mannose-1-phosphate guanylyltransferase assay; assay type: functional; set-up: scale not given: direction of the effect not stated beside the values; settings: 10 µM
# [6] = biological target: T3, Arginase-2, mitochondrial (Homo sapiens) (UniProt P78540); test: in vitro enzyme assay to detect the production of urea directly proportional to the activity of Arginase II; assay type: functional; set-up: scale not given: in the data most compounds retested in dose-response had high values; settings: 33.3 µM
# T3 sequence (whole entry): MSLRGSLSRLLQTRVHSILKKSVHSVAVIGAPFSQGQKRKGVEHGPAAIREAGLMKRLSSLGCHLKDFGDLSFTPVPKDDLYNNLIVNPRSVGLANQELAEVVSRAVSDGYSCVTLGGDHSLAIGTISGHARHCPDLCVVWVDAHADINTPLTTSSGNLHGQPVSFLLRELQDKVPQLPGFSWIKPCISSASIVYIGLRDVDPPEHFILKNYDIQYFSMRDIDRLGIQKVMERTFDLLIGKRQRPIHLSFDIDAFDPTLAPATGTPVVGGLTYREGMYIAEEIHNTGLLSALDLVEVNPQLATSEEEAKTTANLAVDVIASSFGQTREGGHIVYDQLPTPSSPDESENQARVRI
# [7] = biological target: T4, Proteasome subunit beta (Trypanosoma cruzi) (UniProt O96673); test: Trypanosoma cruzi proteasome chymotrypsin-like activity (TcProtChymo) assay.; assay type: functional; set-up: scale not given: in the data most compounds retested in dose-response had high values; settings: 9.37 µM
# T4 sequence (whole entry): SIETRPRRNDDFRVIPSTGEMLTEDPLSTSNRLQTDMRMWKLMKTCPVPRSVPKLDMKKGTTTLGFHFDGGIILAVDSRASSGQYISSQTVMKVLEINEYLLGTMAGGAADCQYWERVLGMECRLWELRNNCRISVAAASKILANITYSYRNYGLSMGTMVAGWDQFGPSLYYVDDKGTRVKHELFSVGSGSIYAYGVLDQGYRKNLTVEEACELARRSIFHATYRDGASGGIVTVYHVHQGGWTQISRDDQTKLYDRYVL
# [8] = organism: Homo sapiens; test: To identify inhibition of the IFN signalling (Jak-Stat) pathway via expression of an eGFP reporter gene under the control of an IFN-stimulated response element (ISRE) containing MxA promoter.; assay type: functional; set-up: scale not given: direction of the effect not stated beside the values; settings: 30 µM
# [9] = biological target: T5, Tyrosyl-tRNA synthetase, putative (Trypanosoma cruzi (strain CL Brener)) (UniProt Q4DSP6); test: Trypanosoma cruzi tyrosyl tRNA synthetase (TcYRS) _High Tyrosine SOP; assay type: functional; set-up: scale not given: in the data most compounds retested in dose-response had high values; settings: 30 µM
# T5 sequence (whole entry): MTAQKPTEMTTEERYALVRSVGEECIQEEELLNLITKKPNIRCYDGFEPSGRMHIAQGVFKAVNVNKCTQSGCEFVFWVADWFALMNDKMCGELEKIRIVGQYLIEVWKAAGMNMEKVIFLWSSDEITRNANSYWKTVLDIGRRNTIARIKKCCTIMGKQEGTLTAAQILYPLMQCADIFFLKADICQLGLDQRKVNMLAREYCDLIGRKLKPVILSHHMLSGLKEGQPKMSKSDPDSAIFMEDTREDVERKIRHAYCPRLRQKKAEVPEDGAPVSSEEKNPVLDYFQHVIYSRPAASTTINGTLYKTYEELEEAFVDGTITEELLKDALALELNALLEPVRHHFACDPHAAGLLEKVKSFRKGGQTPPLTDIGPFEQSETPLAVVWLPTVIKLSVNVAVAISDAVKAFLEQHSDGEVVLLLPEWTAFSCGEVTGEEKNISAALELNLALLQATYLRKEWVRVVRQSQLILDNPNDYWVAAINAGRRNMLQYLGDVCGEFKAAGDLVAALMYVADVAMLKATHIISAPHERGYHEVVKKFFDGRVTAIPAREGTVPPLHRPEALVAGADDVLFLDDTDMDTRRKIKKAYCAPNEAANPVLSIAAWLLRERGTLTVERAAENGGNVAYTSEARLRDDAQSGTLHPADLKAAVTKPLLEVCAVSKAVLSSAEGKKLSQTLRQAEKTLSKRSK
# [10] = biological target: T5, Tyrosyl-tRNA synthetase, putative (Trypanosoma cruzi (strain CL Brener)); test: Trypanosoma cruzi tyrosyl tRNA synthetase (TcYRS) SOP; assay type: functional; set-up: scale not given: direction of the effect not stated beside the values; settings: 30 µM
# [11] = biological target: Chromo domain-containing protein 1 (Saccharomyces cerevisiae (strain ATCC 204508 / S288c) (Baker's yeast)) (UniProt P32657); test: ScCHD-1 Enzyme Inhibition Assay; assay type: functional; set-up: scale not given: in the data most compounds retested in dose-response had high values; settings: 30 µM
# Sequence of Chromo domain-containing protein 1 (Saccharomyces cerevisiae (strain ATCC 204508 / S288c) (Baker's yeast)) (P32657 whole entry, the tested form may be a part): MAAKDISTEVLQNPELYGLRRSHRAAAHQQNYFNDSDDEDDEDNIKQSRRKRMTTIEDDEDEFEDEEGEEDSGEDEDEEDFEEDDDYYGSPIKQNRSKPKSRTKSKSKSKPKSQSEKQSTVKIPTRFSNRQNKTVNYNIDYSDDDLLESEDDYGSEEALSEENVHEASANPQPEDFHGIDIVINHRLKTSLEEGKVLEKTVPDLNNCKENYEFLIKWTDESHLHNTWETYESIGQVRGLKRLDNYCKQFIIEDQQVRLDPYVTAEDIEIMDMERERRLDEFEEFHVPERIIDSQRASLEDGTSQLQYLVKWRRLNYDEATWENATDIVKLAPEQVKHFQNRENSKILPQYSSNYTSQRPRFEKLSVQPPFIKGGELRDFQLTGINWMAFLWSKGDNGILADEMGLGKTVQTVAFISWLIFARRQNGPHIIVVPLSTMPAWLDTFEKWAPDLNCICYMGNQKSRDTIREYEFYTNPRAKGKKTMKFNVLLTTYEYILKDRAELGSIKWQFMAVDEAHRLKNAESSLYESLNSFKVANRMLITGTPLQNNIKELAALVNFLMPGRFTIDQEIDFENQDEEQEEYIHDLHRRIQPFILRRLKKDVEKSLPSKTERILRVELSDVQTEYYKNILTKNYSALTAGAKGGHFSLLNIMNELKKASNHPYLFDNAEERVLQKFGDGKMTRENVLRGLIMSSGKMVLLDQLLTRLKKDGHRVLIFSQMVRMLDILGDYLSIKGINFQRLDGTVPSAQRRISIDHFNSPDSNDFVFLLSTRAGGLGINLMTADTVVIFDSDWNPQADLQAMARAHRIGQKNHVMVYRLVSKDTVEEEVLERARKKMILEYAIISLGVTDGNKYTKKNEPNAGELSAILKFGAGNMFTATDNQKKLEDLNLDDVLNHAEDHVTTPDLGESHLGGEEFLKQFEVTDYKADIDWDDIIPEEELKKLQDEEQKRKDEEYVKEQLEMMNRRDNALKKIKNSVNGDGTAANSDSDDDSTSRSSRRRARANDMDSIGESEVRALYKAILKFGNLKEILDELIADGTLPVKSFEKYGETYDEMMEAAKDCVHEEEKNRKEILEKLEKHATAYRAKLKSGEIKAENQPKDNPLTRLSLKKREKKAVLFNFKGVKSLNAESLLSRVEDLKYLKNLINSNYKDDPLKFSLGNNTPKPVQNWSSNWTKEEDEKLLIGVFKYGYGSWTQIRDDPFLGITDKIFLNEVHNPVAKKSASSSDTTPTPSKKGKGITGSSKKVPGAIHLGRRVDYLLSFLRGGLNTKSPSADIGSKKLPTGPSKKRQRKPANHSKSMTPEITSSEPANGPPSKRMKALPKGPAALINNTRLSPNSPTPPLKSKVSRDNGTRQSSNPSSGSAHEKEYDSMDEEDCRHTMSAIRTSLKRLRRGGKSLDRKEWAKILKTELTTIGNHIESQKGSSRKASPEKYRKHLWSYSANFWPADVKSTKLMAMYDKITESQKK
compound,measurement,setting,value
Cc1nccn1CCCn1cncc1-c1ccc2c(c1)CCC(C)N2C (configuration not stated),PXC50,"[1]; BOTTOM 4.710746105, HILLSLOPE 1.396694103, MAX_EFFECT 77.77777778, TOP 100.0",4.36
same,PXC50,"[1]; BOTTOM 4.776972445, HILLSLOPE 4.284267496, MAX_EFFECT 55.70469799, TOP 54.26344413",4.56
same,PXC50,"[1]; BOTTOM 5.773645077, HILLSLOPE 1.775302265, MAX_EFFECT 72.6169844, TOP 100.0",4.22
same,PXC50,[1]; MAX_EFFECT 2.857142857,< 4
same,PXC50,[1]; MAX_EFFECT 4.347826087,< 4
CC(C)C[C@H](N)COc1cccc(F)c1Oc1cccc(Cl)c1,PXC50,"[1]; BOTTOM 6.91310013, HILLSLOPE 1.495350679, MAX_EFFECT 83.36221837, TOP 100.0",4.36
same,PXC50,"[1]; BOTTOM 8.664927698, HILLSLOPE 1.748800753, MAX_EFFECT 77.85234899, TOP 95.40759793",4.33
same,PXC50,"[1]; BOTTOM 9.147353303, HILLSLOPE 1.551603339, MAX_EFFECT 81.25, TOP 100.0",4.34
same,PXC50,"[1]; BOTTOM -0.863158235, HILLSLOPE 2.70922767, MAX_EFFECT 71.29186603, TOP 83.59060963",4.29
same,PXC50,"[1]; BOTTOM -4.44021311, HILLSLOPE 1.559741226, MAX_EFFECT 77.3512476, TOP 100.0",4.35
O=C(O)CN1CCC(F)(F)C2(CCN(c3ccccc3)C2)C1 (configuration not stated),PXC50,"[1]; BOTTOM 0.682019073, HILLSLOPE 1.183129542, MAX_EFFECT 69.01408451, TOP 100.0",4.25
same,PXC50,"[1]; BOTTOM 1.497780238, HILLSLOPE 1.024260355, MAX_EFFECT 65.37037037, TOP 100.0",4.23
same,PXC50,"[1]; BOTTOM -1.515302198, HILLSLOPE 0.859784414, MAX_EFFECT 63.76811594, TOP 100.0",4.28
same,PXC50,"[1]; BOTTOM -4.436470638, HILLSLOPE 1.966892025, MAX_EFFECT 57.61821366, TOP 100.0",4.1
same,PXC50,"[1]; BOTTOM -10.23367543, HILLSLOPE 2.537985382, MAX_EFFECT 60.54421769, TOP 60.60381795",4.54
CC(=O)N1CCN(c2ccc3ccc(C(=O)NC4CCCC4)cn23)CC1,PXC50,"[1]; BOTTOM 0.0163, HILLSLOPE 3.098457383, MAX_EFFECT 65.01650165, TOP 63.35125002",4.68
same,PXC50,"[1]; BOTTOM 1.065846223, HILLSLOPE 1.103958369, MAX_EFFECT 61.67400881, TOP 100.0",4.54
same,PXC50,"[1]; BOTTOM 3.194533203, HILLSLOPE 3.014598033, MAX_EFFECT 67.98418972, TOP 64.53848237",4.96
same,PXC50,"[1]; BOTTOM 4.030962781, HILLSLOPE 1.885788534, MAX_EFFECT 71.11111111, TOP 74.41524471",4.79
same,PXC50,"[1]; BOTTOM 4.940042643, HILLSLOPE 1.835166553, MAX_EFFECT 81.72043011, TOP 100.0",4.36
same,PXC50,"[1]; BOTTOM 5.527382632, HILLSLOPE 1.355052942, MAX_EFFECT 67.14876033, TOP 100.0",4.56
same,PXC50,"[1]; BOTTOM 8.593441039, HILLSLOPE 3.55536171, MAX_EFFECT 67.39130435, TOP 63.3453536",4.8
same,Percent Effect,[2],-2.65%
same,Percent Effect,[3],14.3%
same,Percent Effect,[4],3.54%
same,Percent Effect,[5],-0.563%
same,Percent Effect,[6],1.37%
same,Percent Effect,[7],12.4%
same,Percent Effect,[8],8.76%
same,Percent Effect,[9],31.9%
same,Percent Effect,[10],15%
same,Percent Effect,[11],-4.27%
